The supplement of paper PMC6555819

Assays:
Assay in all cases: PBM binding z-score (relative to random genomic background probes); higher = stronger binding; sequences stand for … in GC…GCGATTGACAGCGTAGAATGAAGG
[1] = system: RARb homodimer (NR concentration 270 nM)
In short: (§1)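 Binding z-scores were set against random background probes. The data came from custom Agilent 4×180K protein-binding microarrays carrying double-stranded probes with 34-nt variable regions, incubated 1 h with ligand-free nuclear receptor dimers. Partner-specific antibodies detected binding, and scanned fluorescence was regression-normalized.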

[2] = system: RARg:RXRa (NR concentration 270 nM, RXRa partner concentration 90 nM)
In short: as §1

[3] = system: RARg homodimer (NR concentration 270 nM)
In short: as §1

[4] = system: RXRa DBDmut IVT, anti-RXR (DBD mutation: RXRa K156A/R161A, NR concentration 90 nM)
In short: as §1

[5] = system: RXRa homodimer (NR concentration 180 nM)
In short: as §1

[6] = system: THRa:RXRa (NR concentration 90 nM, RXRa partner concentration 90 nM)
In short: as §1

[7] = system: THRa homodimer (NR concentration 90 nM)
In short: as §1

[8] = system: VDR homodimer (NR concentration 270 nM)
In short: as §1

Row | Sequence | PBM binding z-score [1] | PBM binding z-score [2] | PBM binding z-score [3] | PBM binding z-score [4] | PBM binding z-score [5] | PBM binding z-score [6] | PBM binding z-score [7] | PBM binding z-score [8]
1 | TAGCCTAGGTCATTCAGCGGCCAGTATAGAAAGC | 2.81 | 5.65 | 4.44 | 1.85 | 3.07 | 2.74 | 0.53 | 1.04
2 | CGTCCATGGTCAAAGGTCAGTGAAGAGATGACGG | 4.5 | 5.6 | 5.53 | 0.569 | 5.87 | 2.73 | -0.0105 | 0.771
3 | ATATGTAGGTTTGCTGGGGTCATTCAGACTAGGC | 3.3 | 3.6 | 2.31 | 2.62 | 4.91 | 4.29 | 3.2 | 5.58
4 | GCGACTCGGGCAAAGCAGGTTACCATAAGGTTGG | 0.473 | 0.453 | 0.464 | -0.723 | 0.252 | 1.87 | -0.264 | -0.533
5 | TCTTGTAGATCAATCAGGTTAAGAAAGCCTGAGT | 0.194 | 0.0482 | -0.074 | 0.724 | 0.241 | 1.02 | 0.308 | 0.0655
6 | GGAACGAGGGCATTCGAGTTGTTAGCATGGCGAT | 0.647 | 0.902 | 1.17 | 2.89 | 0.659 | 2.06 | -0.524 | 2.43
7 | TCTTGTAGATCAACGGGAGGTTAAGAAAGATCGA | 0.654 | 1.49 | 0.307 | 0.748 | 1.06 | 1.11 | -0.165 | -0.124
